Results published in publication PMC7862700, “An all-to-all approach to the identification of sequence-specific readers for epigenetic DNA modifications on cytosine”.

Tests used:
Assay in all cases: DAPPL (digital affinity profiling via proximity ligation, sequencing); 10 mM Tris-HCl pH 7.5, 50 mM NaCl, 1 mM DTT, 4% glycerol, room temperature, 30 min; GST-TFs on glutathione beads, 16-mer random dsDNA library, 0.1% formaldehyde crosslink after washing; high values mean tight binding
FLI1 = biological target: T1, FLI1 (Homo sapiens, UniProt Q01543 1-452); conditions: protein: recombinant; tags: N-terminal GST; dsDNA, one strand shown
T1 sequence: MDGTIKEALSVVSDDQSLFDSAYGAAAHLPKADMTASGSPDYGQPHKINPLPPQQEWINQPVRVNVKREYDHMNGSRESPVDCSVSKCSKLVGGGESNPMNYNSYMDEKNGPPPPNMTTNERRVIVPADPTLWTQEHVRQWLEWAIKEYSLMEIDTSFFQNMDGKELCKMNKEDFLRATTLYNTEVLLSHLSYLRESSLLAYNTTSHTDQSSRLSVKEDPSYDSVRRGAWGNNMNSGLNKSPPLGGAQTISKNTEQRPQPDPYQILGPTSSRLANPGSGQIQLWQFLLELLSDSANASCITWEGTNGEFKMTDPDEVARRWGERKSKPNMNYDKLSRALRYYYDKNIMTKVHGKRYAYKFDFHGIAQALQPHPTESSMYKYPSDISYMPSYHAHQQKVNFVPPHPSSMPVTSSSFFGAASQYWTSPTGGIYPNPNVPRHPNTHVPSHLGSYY
In short: (§1)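 A tag-only sample was pooled with DNA-barcoded human transcription factors that had been expressed in yeast as GST fusions and captured on glutathione beads. The pools were incubated for 30 min at room temperature with 200 nmole of a random double-stranded 16-mer DNA library in Tris/NaCl/DTT/glycerol buffer, then washed, crosslinked with 0.1% formaldehyde, proximity-ligated (BsaI/T4 ligase, 1 h, 37 °C), PCR-amplified and sequenced on an Illumina NextSeq500. Binding signal is each hexamer's read frequency for a factor divided by its frequency for the tag-only sample.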

ELK1 = biological target: T2, ELK1 (Homo sapiens, UniProt P19419 1-428); conditions: protein: recombinant; tags: N-terminal GST; dsDNA, one strand shown
T2 sequence: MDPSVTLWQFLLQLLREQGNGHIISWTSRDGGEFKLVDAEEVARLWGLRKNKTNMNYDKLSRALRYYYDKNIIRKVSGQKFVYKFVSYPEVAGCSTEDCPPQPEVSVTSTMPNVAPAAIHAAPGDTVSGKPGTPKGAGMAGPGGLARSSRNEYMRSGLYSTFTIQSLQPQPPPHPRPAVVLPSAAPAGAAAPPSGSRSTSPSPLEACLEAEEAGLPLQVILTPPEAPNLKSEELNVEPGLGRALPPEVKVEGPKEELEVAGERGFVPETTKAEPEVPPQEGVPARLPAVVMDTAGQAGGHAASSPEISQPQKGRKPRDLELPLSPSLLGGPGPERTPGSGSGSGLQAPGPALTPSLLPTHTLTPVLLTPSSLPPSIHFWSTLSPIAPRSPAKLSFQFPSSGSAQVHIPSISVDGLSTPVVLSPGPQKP
In short: as §1

GABPA = biological target: T3, GABPA (Homo sapiens, UniProt Q06546 1-454); conditions: protein: recombinant; tags: N-terminal GST; dsDNA, one strand shown
T3 sequence: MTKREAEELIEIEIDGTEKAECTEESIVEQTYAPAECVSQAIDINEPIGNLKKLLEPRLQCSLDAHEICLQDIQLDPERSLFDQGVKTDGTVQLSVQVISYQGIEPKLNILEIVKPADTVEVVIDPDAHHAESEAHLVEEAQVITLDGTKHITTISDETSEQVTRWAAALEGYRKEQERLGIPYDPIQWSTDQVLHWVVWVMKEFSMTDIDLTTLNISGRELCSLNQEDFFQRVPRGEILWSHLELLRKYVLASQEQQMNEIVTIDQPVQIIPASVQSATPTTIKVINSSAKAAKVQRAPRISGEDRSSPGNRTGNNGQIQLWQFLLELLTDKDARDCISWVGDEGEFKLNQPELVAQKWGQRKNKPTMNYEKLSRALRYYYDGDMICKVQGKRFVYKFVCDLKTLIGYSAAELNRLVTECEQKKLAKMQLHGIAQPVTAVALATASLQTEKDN
In short: as §1

ERG = biological target: T4, ERG (Homo sapiens, UniProt P11308 1-479); conditions: protein: recombinant; tags: N-terminal GST; dsDNA, one strand shown
T4 sequence: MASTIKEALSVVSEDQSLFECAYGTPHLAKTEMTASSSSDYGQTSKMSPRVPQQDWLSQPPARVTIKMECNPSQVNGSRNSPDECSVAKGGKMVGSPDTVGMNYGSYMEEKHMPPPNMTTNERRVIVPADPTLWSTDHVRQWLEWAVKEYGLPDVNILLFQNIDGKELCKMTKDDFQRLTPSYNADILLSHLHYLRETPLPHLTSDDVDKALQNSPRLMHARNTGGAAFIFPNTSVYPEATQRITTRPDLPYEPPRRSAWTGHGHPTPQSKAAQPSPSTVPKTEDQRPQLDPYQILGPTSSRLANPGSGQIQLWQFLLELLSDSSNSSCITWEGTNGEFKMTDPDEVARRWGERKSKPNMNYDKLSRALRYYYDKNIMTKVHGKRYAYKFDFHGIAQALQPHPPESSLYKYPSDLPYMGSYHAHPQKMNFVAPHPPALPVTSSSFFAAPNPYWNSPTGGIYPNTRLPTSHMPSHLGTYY
In short: as §1

ELF1 = ELF1 (Homo sapiens, UniProt P32519 1-619); conditions: protein: recombinant; tags: N-terminal GST; dsDNA, one strand shown
In short: as §1

EHF = biological target: T5, EHF (Homo sapiens, UniProt Q9NZC4 1-300); conditions: protein: recombinant; tags: N-terminal GST; dsDNA, one strand shown
T5 sequence: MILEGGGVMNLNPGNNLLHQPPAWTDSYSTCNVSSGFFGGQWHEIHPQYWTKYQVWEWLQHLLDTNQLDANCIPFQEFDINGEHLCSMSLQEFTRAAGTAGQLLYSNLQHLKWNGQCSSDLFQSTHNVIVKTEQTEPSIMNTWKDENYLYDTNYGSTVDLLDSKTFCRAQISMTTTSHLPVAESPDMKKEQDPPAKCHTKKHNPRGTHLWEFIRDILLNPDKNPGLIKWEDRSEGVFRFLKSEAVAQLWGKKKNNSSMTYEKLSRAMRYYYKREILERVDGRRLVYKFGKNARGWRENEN
In short: as §1

SPI1 = SPI1 (Homo sapiens, UniProt P17947 1-270); conditions: protein: recombinant; tags: N-terminal GST; dsDNA, one strand shown
In short: as §1

SPIB = SPIB (Homo sapiens, UniProt Q01892 1-262); conditions: protein: recombinant; tags: N-terminal GST; dsDNA, one strand shown
In short: as §1

ELK3 = biological target: T6, ELK3 (Homo sapiens, UniProt P41970 1-407); conditions: protein: recombinant; tags: N-terminal GST; dsDNA, one strand shown
T6 sequence: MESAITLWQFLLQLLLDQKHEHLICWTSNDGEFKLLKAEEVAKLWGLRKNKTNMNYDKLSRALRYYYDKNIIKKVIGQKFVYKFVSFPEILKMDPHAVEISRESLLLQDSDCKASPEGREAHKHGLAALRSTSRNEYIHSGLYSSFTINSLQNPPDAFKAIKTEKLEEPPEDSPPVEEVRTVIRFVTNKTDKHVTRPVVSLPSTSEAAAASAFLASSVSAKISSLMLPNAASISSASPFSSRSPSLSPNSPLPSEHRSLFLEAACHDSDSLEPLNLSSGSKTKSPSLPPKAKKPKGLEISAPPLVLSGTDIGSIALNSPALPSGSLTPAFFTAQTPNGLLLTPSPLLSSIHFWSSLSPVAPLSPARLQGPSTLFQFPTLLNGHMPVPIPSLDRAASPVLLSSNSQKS
In short: as §1

FEV = biological target: T7, FEV (Homo sapiens, UniProt Q99581 1-238); conditions: protein: recombinant; tags: N-terminal GST; dsDNA, one strand shown
T7 sequence: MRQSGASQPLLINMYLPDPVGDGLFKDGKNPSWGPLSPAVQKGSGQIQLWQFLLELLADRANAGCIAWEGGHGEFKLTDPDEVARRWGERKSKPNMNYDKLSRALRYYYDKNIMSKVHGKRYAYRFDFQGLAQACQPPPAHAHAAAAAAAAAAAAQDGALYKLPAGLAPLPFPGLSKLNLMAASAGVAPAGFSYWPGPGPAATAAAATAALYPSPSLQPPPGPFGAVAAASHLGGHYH
In short: as §1

ETV5 = ETV5 (Homo sapiens, UniProt P41161 1-510); conditions: protein: recombinant; tags: N-terminal GST; dsDNA, one strand shown
In short: as §1

HSF1 = HSF1 (Homo sapiens, UniProt Q00613 1-529); conditions: protein: recombinant; tags: N-terminal GST; chain copies: 3; dsDNA, one strand shown
In short: as §1

SPIC = biological target: T8, SPIC (Homo sapiens, UniProt Q8N5J4 1-248); conditions: protein: recombinant; tags: N-terminal GST; dsDNA, one strand shown
T8 sequence: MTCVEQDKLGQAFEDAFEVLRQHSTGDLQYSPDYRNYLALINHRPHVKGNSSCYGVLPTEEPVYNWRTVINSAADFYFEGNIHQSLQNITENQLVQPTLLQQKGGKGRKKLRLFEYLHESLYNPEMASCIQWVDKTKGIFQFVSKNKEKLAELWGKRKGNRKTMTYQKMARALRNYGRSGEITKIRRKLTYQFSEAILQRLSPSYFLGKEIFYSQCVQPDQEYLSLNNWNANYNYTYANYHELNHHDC
In short: as §1

ELF4 = ELF4 (Homo sapiens, UniProt Q99607 1-663); conditions: protein: recombinant; tags: N-terminal GST; dsDNA, one strand shown
In short: as §1

ELK4 = biological target: T9, ELK4 (Homo sapiens, UniProt P28324-2 1-405); conditions: protein: recombinant; tags: N-terminal GST; dsDNA, one strand shown
T9 sequence: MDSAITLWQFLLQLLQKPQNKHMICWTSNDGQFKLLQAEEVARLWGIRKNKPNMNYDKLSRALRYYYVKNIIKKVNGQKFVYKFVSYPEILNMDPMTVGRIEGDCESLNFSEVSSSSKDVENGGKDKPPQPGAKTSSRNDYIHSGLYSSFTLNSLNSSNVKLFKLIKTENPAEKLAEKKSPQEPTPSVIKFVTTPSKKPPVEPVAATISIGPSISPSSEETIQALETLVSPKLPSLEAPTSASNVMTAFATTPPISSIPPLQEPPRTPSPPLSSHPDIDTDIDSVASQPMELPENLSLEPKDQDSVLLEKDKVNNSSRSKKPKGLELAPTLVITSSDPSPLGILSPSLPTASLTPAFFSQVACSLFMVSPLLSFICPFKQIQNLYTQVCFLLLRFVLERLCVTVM
In short: as §1

ETV2 = biological target: T10, ETV2 (Homo sapiens, UniProt O00321 1-342); conditions: protein: recombinant; tags: N-terminal GST; dsDNA, one strand shown
T10 sequence: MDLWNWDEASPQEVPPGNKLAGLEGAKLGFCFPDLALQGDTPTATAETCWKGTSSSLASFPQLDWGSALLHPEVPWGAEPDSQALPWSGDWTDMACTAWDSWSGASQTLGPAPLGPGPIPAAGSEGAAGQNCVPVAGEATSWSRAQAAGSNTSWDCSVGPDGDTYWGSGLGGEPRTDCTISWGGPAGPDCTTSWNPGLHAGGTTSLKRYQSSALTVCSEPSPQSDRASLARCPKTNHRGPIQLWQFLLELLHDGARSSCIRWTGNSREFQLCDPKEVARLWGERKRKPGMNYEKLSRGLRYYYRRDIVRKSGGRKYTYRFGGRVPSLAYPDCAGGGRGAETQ
In short: as §1

ELF3 = biological target: T11, ELF3 (Homo sapiens, UniProt P78545 1-371); conditions: protein: recombinant; tags: N-terminal GST; dsDNA, one strand shown
T11 sequence: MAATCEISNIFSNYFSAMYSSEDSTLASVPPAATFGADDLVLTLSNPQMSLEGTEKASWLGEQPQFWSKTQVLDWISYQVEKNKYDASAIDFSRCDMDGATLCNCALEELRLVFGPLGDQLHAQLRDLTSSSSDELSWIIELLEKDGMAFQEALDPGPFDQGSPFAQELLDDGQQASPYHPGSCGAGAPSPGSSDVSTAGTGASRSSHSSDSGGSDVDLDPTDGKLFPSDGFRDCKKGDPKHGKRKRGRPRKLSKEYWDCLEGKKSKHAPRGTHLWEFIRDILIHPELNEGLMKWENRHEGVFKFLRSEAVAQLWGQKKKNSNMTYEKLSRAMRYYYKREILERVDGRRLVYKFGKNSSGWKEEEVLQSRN
In short: as §1

CRX = CRX (Homo sapiens, UniProt O43186 1-299); conditions: protein: recombinant; tags: N-terminal GST; dsDNA, one strand shown
In short: as §1

ETV1 = ETV1 (Homo sapiens, UniProt P50549 1-477); conditions: protein: recombinant; tags: N-terminal GST; dsDNA, one strand shown
In short: as §1

HSF1, sequence (Q00613 whole entry): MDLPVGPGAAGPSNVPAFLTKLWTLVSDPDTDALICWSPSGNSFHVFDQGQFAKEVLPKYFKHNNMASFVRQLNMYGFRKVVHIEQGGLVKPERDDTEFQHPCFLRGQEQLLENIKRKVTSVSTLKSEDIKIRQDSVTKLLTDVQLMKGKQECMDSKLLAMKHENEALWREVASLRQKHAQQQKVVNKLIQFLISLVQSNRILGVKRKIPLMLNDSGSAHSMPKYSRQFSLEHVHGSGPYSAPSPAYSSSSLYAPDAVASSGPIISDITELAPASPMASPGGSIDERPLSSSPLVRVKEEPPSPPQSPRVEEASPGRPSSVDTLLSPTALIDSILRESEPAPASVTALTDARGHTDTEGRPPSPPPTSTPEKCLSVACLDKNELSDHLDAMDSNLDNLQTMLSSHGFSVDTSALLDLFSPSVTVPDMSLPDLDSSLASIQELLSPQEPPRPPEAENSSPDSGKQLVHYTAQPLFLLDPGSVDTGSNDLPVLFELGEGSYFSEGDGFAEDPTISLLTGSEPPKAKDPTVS
SPIB, sequence (Q01892 whole entry): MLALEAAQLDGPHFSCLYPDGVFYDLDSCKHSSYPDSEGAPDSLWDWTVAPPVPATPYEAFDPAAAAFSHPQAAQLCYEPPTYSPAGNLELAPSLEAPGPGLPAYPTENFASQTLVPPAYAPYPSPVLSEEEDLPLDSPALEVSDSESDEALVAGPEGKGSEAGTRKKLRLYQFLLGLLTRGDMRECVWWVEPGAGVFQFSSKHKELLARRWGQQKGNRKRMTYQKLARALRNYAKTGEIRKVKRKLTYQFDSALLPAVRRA
ELF1, sequence (P32519 whole entry): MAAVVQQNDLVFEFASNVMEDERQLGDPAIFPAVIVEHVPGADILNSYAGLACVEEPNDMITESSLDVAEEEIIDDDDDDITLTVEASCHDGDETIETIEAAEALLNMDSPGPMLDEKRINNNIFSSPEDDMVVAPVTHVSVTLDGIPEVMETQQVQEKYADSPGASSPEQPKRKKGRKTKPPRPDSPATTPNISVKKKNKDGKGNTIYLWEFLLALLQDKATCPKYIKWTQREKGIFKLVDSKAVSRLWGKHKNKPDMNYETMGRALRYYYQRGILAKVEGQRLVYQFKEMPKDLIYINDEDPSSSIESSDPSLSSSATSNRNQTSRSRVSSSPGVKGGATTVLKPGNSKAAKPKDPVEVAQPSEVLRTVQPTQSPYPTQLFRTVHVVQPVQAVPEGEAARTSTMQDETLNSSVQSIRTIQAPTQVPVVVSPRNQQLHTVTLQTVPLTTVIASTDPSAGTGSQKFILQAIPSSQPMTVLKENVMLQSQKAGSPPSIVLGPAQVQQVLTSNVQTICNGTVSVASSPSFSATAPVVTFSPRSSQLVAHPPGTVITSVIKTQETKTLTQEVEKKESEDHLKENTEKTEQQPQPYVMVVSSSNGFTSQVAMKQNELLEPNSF
CRX, sequence (O43186 whole entry): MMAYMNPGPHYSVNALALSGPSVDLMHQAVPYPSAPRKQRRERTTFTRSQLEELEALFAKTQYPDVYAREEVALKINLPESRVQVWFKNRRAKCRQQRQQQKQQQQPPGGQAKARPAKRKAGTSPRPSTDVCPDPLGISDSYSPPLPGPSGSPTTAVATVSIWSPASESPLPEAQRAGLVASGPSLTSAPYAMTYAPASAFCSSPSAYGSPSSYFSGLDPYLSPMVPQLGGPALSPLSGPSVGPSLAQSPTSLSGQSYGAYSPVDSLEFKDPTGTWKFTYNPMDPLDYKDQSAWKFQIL
ETV5, sequence (P41161 whole entry): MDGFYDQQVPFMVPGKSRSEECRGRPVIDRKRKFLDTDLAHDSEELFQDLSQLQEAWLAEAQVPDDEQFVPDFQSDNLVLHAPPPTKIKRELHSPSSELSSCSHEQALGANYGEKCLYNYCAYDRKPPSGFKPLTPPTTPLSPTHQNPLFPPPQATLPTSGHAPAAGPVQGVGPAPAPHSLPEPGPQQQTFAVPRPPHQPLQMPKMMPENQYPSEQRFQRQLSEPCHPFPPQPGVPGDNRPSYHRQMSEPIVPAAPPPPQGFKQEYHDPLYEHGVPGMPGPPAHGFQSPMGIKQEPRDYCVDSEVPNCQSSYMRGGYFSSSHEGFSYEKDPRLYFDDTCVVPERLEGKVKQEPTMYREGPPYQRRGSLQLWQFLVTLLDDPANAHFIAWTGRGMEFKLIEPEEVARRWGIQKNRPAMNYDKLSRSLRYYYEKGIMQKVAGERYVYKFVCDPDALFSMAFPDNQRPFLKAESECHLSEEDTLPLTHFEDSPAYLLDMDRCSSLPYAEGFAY
ETV1, sequence (P50549 whole entry): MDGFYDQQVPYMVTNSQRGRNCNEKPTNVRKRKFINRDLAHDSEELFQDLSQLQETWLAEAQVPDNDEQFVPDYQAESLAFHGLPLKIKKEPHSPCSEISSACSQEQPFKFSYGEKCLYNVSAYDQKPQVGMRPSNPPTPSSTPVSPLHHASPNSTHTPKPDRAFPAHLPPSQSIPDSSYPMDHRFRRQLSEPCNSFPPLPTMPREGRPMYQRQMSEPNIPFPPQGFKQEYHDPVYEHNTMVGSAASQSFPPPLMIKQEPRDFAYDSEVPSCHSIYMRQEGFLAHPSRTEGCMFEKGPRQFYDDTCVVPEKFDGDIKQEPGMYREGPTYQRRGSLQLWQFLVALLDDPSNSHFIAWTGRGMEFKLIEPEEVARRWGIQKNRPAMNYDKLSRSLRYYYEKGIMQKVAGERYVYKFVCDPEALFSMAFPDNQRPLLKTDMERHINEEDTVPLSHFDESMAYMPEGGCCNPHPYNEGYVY
ELF4, sequence (Q99607 whole entry): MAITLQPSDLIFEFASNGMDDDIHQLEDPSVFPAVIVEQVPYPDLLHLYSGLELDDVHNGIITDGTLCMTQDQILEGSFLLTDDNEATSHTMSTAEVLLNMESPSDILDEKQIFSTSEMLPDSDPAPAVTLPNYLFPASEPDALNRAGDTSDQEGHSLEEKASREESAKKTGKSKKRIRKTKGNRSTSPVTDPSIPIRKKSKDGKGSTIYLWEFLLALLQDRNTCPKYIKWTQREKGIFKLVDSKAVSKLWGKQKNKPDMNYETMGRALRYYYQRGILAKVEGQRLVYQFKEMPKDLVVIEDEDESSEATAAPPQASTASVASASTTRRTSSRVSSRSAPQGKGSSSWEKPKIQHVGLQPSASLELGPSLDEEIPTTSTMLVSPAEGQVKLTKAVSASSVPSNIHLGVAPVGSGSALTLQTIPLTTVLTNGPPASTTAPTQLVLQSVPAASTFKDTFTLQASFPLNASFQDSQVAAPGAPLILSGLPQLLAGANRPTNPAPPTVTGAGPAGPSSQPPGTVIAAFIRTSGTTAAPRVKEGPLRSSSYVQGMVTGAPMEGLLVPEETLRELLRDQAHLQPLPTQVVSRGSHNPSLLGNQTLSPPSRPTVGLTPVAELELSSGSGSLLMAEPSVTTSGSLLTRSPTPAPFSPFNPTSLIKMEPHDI

## AACTTA
FLI1
  binding signal: 1.28 fold enrichment (6-mer frequency, TF over GST control)
ELK1
  binding signal: 1.24 fold enrichment (6-mer frequency, TF over GST control)
GABPA
  binding signal: 1.32 fold enrichment (6-mer frequency, TF over GST control)
ERG
  binding signal: 1.18 fold enrichment (6-mer frequency, TF over GST control)
ELF1
  binding signal: 1.27 fold enrichment (6-mer frequency, TF over GST control)
EHF
  binding signal: 1.34 fold enrichment (6-mer frequency, TF over GST control)
SPI1
  binding signal: 1.23 fold enrichment (6-mer frequency, TF over GST control)
SPIB
  binding signal: 1.23 fold enrichment (6-mer frequency, TF over GST control)
ELK3
  binding signal: 1.26 fold enrichment (6-mer frequency, TF over GST control)
FEV
  binding signal: 1.2 fold enrichment (6-mer frequency, TF over GST control)
ETV5
  binding signal: 1.23 fold enrichment (6-mer frequency, TF over GST control)
HSF1
  binding signal: 1.41 fold enrichment (6-mer frequency, TF over GST control)
SPIC
  binding signal: 1.27 fold enrichment (6-mer frequency, TF over GST control)
ELF4
  binding signal: 1.19 fold enrichment (6-mer frequency, TF over GST control)
ELK4
  binding signal: 1.22 fold enrichment (6-mer frequency, TF over GST control)
ETV2
  binding signal: 1.08 fold enrichment (6-mer frequency, TF over GST control)
ELF3
  binding signal: 1.12 fold enrichment (6-mer frequency, TF over GST control)
CRX
  binding signal: 1.72 fold enrichment (6-mer frequency, TF over GST control)
ETV1
  binding signal: 1.22 fold enrichment (6-mer frequency, TF over GST control)
